IL1B secr inh – inflammasome signaling inhibition, IL-1 beta readout | THP-1 LPS/ATP IL-1B secretion, AlphaLISA, 16 h; stronger effect = lower value | AID 743279 | 360,000 compounds, 4.7% hits | activity change, % at 57.5 µM; in the data active = activity change below about -50%; inconclusive = mostly about -30% to -49%
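THP-1 cells pretreated 1 hr with compounds (up to 57.5 uM final), then stimulated with LPS (250 ng/mL final) plus ATP (1.25 mM final); secreted IL-1B measured by AlphaLISA after 16 hr, decreased signal indicating inhibition.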
DT40 TDP1 CPT – growth inhibition of DT40 Tdp1-/-;hTDP1 cells with camptothecin (screen for TDP1 inhibitors). chicken DT40 Tdp1-/-;hTDP1 cells + 20 nM CPT, ATP luminescence, 48 h. Potency, µM (doses to about 46.2 µM), hits mostly inhibitors. 420,000 compounds, 12% hits. AID 686979; note: nearly all actives have a fitted effect of over 55% in size
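Chicken DT40 Tdp1-/- cells stably complemented with human TDP1 were seeded at 400 cells/well in medium containing 20 nM camptothecin, exposed to pin-transferred compounds, and grown at 37 °C for at least 48 hr. Viability was read as ATP luminescence.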
HepG2 tox – HepG2 cytotoxicity, counter-screen for TGF-b inhibitors | HepG2 CAGA-GFP viability, ATP luminescence, 18 h | 410,000 compounds, 0.76% hits | Potency, µM (titrated, usually from 46.1 µM), actives largely listed as cytotoxic
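CellTiter-Glo luminescence gave cytotoxicity after 18 hours at 37 degrees C. The cells were HepG2 CAGA-GFP in 1% FBS DMEM, stimulated with 500 pg/mL TGF-beta after compound addition. %Activity was normalised to no-cell wells (complete cell-killing) and DMSO (no toxicity), and curves were fitted and classified.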
ASM inhibitor – inhibitors of human secretory acid sphingomyelinase. P17405. placental ASM, HMU-PC fluorogenic substrate, 60 min. Potency, µM (top dose mostly 57.5 µM), hits mostly inhibitors. 340,000 compounds, 0.006% hits. AID 504937
Target sequence (P17405 47-631 limits assumed): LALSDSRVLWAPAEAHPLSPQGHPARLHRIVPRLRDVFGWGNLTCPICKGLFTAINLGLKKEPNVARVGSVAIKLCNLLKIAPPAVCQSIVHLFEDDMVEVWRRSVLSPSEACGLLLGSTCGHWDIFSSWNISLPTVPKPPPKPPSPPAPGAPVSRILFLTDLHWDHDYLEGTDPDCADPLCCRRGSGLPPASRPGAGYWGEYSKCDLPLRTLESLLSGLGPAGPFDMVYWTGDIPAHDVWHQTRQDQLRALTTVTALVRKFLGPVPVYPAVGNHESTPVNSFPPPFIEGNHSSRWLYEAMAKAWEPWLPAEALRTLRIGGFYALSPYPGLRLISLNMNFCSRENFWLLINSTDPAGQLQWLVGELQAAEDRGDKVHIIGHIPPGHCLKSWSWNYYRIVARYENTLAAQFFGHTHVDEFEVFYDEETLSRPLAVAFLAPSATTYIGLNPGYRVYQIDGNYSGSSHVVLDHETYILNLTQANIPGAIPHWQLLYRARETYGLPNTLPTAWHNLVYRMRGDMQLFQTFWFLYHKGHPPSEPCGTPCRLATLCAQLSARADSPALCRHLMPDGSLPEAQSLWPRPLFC
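Human placenta-derived ASM preincubated with compound 10 min at room temperature, then reacted with 9 uM (final) fluorogenic HMU-PC substrate for 60 min at 37 C. Stop solution raises pH to 10; fluorescence read at Ex 386/Em 447 nm.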
TGFb SMAD3 inh – blocks TGF-b signaling | HepG2 CAGA-GFP TGF-b/SMAD3 reporter, GFP fluorescence, 18 h; TGF-beta stimulated, 500 pg/mL final | 410,000 compounds, 1.2% hits | Potency, µM (top dose mostly 46.1 µM), most hits filed as inhibitors; note: nearly all actives have a fitted effect of over 65% in size
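HEPG2 CAGA-GFP cells (1000/well, DMEM with 1% FBS) were pre-incubated 2 h at 37 degrees C, given compound by pin tool, then stimulated with TGF-beta at 500 pg/mL final for 18 h before per-cell GFP fluorescence imaging.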
DT40 TDP1 no CPT – qHTS for Inhibitors of human tyrosyl-DNA phosphodiesterase 1 (TDP1): qHTS in cells in absence of CPT | AID 686978, 2013 | DT40 Tdp1-/- hTDP1 cells, no CPT, ATP luminescence, 48 h | Potency, µM (titrated, usually from 46.2 µM), usual class: inhibitors | 420,000 compounds, 15% hits; note: nearly all actives have a fitted effect of over 55% in size
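Readout: luminescence from CellTiter-Glo after 30 min in the dark at RT. Cells: DT40 Tdp1-/- with stable hTDP1, 400/well. Exposure: compounds alone, ≥48 hr, 37 °C.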
A number is an active result; – = inactive; ? = inconclusive; · = no result shown. The list is not random: actives were taken first. Their share in the collection is about 19%. Unless noted, calls come from the whole dose curve; as a rule, active = well fitted curve in the direction sought with a large enough effect; inconclusive = small, poorly fitted or top-dose-only effect, or another doubt; inactive = no such curve, though single readings can be large; an effect the other way counts as inactive or inconclusive.

SMILES | IL1B secr inh | DT40 TDP1 CPT | HepG2 tox | ASM inhibitor | TGFb SMAD3 inh | DT40 TDP1 no CPT
CCS(=O)c1ccccc1C(=O)OCC(=O)Nc1cccc(S(=O)(=O)N2CCCCC2)c1 (stereo unspecified) | – | 12µM | – | – | ? | 5.8µM
Cc1ccc(NC(=S)NCc2ccccc2)c(C)c1 | – | 23µM | – | – | – | ?
CC(=O)NC(=S)Nc1ccc(S(=O)(=O)N(C)Cc2ccccc2)cc1 | – | ? | – | – | ? | ?
Cc1nnc(-c2ccccc2)c(=O)n1/N=C/c1c(O)ccc2ccccc12 | – | 4.11µM | – | ? | – | 5.17µM
CC1=Nc2cc(C(=O)NC3CCCC3)ccc2Sc2ccc(Cl)cc21 | · | 0.82µM | – | · | ? | 0.58µM
CCN1CCN(c2nn3c(=O)c4ccccc4nc3c3ccccc23)CC1 | -58 | ? | – | – | – | 16µM
COc1cc(/C=C2/SC(=S)N(Cc3ccccc3)C2=O)ccc1OS(C)(=O)=O | – | ? | – | – | – | ?
COCCCNC(=S)N/N=C/c1ccc(O)cc1O | · | ? | – | – | – | ?
O=c1oc(CCO)cc2ccc(-c3ccc4[nH]ccc4c3)cc12 | – | – | – | – | – | –
COC(=O)c1ccccc1NC(=O)Cn1c(=O)n(CCC(=O)NCc2ccc3c(c2)OCO3)c(=O)c2ccccc21 | · | ? | – | · | – | ?
COC(=O)c1cc(C(=O)c2cc(F)ccc2O)cn2c(=O)c3c(C)c(C)sc3nc12 | – | 4.11µM | – | – | – | –
COc1ccc2[nH]c3c(c2c1)CCN1C(=O)C(CC(=O)NC/C=C(\C)CCC=C(C)C)C[C@H](C(=O)N2CCOCC2)[C@@]31CCC1CCCC1 (stereo partly specified) | – | 15µM | – | – | – | 21µM
O=C1NN=C(c2ccccc2)CC1c1ccc(Cl)cc1Cl (stereo unspecified) | ? | ? | – | – | – | ?
c1ccc(OCCOc2cccc3cccnc23)cc1 | – | – | – | – | – | –
CCOc1ccc(CN(C)C(=O)c2cc(S(=O)(=O)N3CCCC3)ccc2C)cc1 | – | ? | – | – | – | ?
C=CCOc1ccc(CN(C)C(=O)c2ccc(CNS(=O)(=O)c3ccc(C)c(C)c3)cc2)cc1 | -55 | ? | – | – | ? | 21µM
CCOC(=O)C1=CN(Cc2cccc(-c3ccc4c(c3)OCO4)c2)S(=O)(=O)N(C)C1C (stereo unspecified) | – | ? | – | – | – | 23µM
CCC(C)N(C(=O)CSc1nnc(C)n1C)C1CCS(=O)(=O)C1 (stereo unspecified) | – | – | – | – | – | –
Cc1cc(C(=O)N/N=C/c2ccc(OC(=O)c3ccccc3Br)cc2)n[nH]1 | – | ? | – | – | – | ?
CC(=NNC(=S)N1CC2CCC(CC2)C1)c1cccc(C)n1 | -110 | 0.01µM | – | – | ? | 0.021µM
Cc1cccc(C)c1NC(=O)CN1CCN(C(=O)c2ccc(OCc3cn4ccccc4n3)cc2)CC1 | – | – | – | – | – | ?
Cc1ccc(-c2cnc3c(Cl)c(C)nn3c2)cc1 | – | 20.6µM | – | – | – | 10.3µM
COc1ccc(CNC(=O)CCC(=O)N2CC3CCCN3c3ccccc32)cc1 (stereo unspecified) | · | 12µM | – | · | – | 21µM
Cn1c(=O)[nH]c(=O)c2c1nc(N1CCN(c3ccccc3)CC1)n2CCSc1ncccn1 | – | ? | – | – | – | 10.3µM
Cc1ccc(C(=O)Nc2ccc3c(c2)n(C)c(=O)c(=O)n3C)cc1 | · | ? | – | · | – | ?
SMILES | IL1B secr inh | DT40 TDP1 CPT | HepG2 tox | ASM inhibitor | TGFb SMAD3 inh | DT40 TDP1 no CPT
CC1=C(c2ccc(C)cc2)S(=O)(=O)N(Cc2ccc(C(=O)Nc3ccc(C)c(F)c3)cc2)C1=O | · | 26µM | – | · | ? | ?
COc1ccc(Nc2nnc(-c3ccc(C)c(S(=O)(=O)NCCO)c3)c3ccccc23)cc1C(N)=O | · | – | – | · | – | –
COc1ccc(-c2nsc(SCC(=O)Nc3ccc4c(c3)OCO4)n2)cc1 | – | ? | – | – | – | ?
CSc1ccccc1OC1CCN(Cc2ccccc2)CC1 | -82.1 | – | – | – | – | ?
CCn1ccc2cc(S(=O)(=O)N3CCCN(C(=O)NCC(=O)OC)CC3)ccc21 | · | · | – | · | – | ·
CCn1nc(C)c2c(-c3ccccc3)cc(=O)n(C(C)C(=O)NCCc3ccccc3)c21 (stereo unspecified) | · | 18µM | – | · | ? | ?
CCN(CC)CCCNC(=O)c1sc2nc3n(c(=O)c2c1C)CCCCC3 | · | – | – | · | – | ?
O=[N+]([O-])c1ccccc1/C=N/NC1=NCCN1 | – | – | – | – | – | –
CC(C)(C)OC(=O)NCCC(=O)N/N=C/c1ccc2ncccc2c1 | – | – | – | – | – | ?
COc1ccc(C(=O)Nc2ccc(C(=O)OCc3cc(=O)n4nc(C5CC5)sc4n3)cc2)cc1 | · | – | – | · | – | –
O=C(CS(=O)(=O)c1cn(CC(=O)N2CCOCC2)c2ccccc12)NCc1ccc(F)cc1 | – | – | – | – | – | –
CN(C)S(=O)(=O)c1cccc(NC(=O)COc2ccccc2C(=O)Nc2ccccc2)c1 | ? | 18µM | – | · | – | 9.2µM
O=C(NCC(=O)N1CCN(Cc2c(F)cccc2Cl)CC1)c1cccc(Cl)c1 | – | 6.51µM | – | – | – | 16.4µM
CC1=CC=CC2=NC(=O)CC(C)(C(=O)N(CC(=O)NC3CCCC3)c3ccc(F)cc3)N12 (stereo unspecified) | – | – | – | – | – | –
Cc1ccc2c(c1)cc1c(=O)n(Cc3ccc(Cl)cc3)nc(C)n12 | · | – | – | · | – | –
CC1=C(C(=O)N(C(C)C)C(C)C)CC(CC(=O)NC(c2ccccc2)c2ccccc2)C(=O)N1CCC1=CCCCC1 (stereo unspecified) | ? | 25.9µM | – | · | 11.2µM | 18.4µM
Cc1ccc2c(c1)N(C(=O)CCC(=O)Nc1ccccc1Cl)CC(C)O2 (stereo unspecified) | – | ? | – | – | – | ?
CCn1cc(S(=O)(=O)CC(=O)Nc2cc(C)on2)c2ccccc21 | – | – | – | – | – | ?
Cn1c(-c2ccc(F)cc2)cnc1NCc1ccc(F)cc1F | – | – | – | – | – | ?
CC1(C(=O)NCCc2c[nH]c3ccccc23)CCN1CC1CCCCC1 (stereo unspecified) | – | ? | – | · | ? | ?
COC(=O)N/N=C/c1cc(Cl)cc(Cl)c1OCc1ccccc1F | – | ? | – | – | ? | 18µM
Cc1cccc(OCCOC(=O)c2c(-c3ccccc3)noc2C)c1 | – | ? | – | – | – | 23.1µM
Cc1cc(NC(=O)C2(C)CCN2C(C)C)c2ccccc2n1 (stereo unspecified) | – | ? | – | · | – | 20.6µM
COCCn1c(CN2CCN(c3ccc(OC)cc3)CC2)nc2c1c(=O)n(C)c(=O)n2C | – | ? | – | – | – | ?
Cc1ccc(CNC(=O)CSc2nc3ccsc3c(=O)n2-c2ccc(Br)cc2)cc1 | · | ? | – | · | ? | ?
